Source: PubChem BioAssay (The Scripps Research Institute Molecular Screening Center)
TEAD-YAP inh = TEAD-YAP interaction inhibition, primary screen, TEAD-YAP interaction inhibitor project, luminescence, HEK-TIYL cells; 1.4% of 640,000 active; AID 1259422, 2018; inhibition, % at 9.12 µM; TEAD-Gal4/YAP UAS-luciferase luminescence; in the data active = inhibition above about 32%;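 also: 0% = median of test compound wells and 100% = reference inhibitor wells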
MITF inh = MITF inhibitors, primary screen, biochemical, AlphaScreen, human | Microphthalmia-associated transcription factor (Homo sapiens), O75030 | AlphaScreen MITF homodimerization, bead proximity signal | inhibition, % at 2.6 µM | 0.91% of 650,000 active | AID 1259374, 2018; in the data active = inhibition above about 50%;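 also: 0% = vehicle wells with protein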
FBW7 act = FBW7 E3 ligase activators, primary screen, biochemical, AlphaScreen, human; AID 1259310, 2017; normalized activity (activation), % at 26.1 µM; AlphaScreen FBW7–phospho-cyclin E peptide binding, activator screen; 0.13% of 650,000 active; in the data active = normalized activity above about 1.9%;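 also: purified mutant Fbw7 with reduced substrate affinity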
GPR151 ag = activators of human GPR151, primary screen, cell-based, PathHunter beta-arrestin, luminescence; G-protein coupled receptor 151 (Homo sapiens), Q8TDV0; PathHunter beta-arrestin GPR151 cells; activation, % at 11.2 µM; 1% of 650,000 active; AID 1508602, 2020; in the data active = activation above about 4.9%;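 also: 0% = median of compound wells and 100% = cells with positive control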
Target sequence (Q8TDV0 whole entry, looked up): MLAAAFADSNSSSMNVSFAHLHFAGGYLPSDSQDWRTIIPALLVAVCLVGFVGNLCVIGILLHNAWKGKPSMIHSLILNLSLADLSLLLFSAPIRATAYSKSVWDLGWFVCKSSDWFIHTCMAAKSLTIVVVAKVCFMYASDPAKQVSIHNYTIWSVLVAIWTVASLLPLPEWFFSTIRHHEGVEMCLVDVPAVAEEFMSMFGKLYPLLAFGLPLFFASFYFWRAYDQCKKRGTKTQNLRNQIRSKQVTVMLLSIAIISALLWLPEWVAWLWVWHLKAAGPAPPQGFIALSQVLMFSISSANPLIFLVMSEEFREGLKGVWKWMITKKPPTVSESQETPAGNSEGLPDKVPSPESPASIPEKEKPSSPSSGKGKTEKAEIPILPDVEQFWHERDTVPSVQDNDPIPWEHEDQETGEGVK
* marks the source's active call; other numbers are inactive results; . = no result given; ! = not confirmed by another sample. Hits are enriched below; roughly 3.5% of the tested compounds scored in any of these assays.

SMILES	TEAD-YAP inh	MITF inh	FBW7 act	GPR151 ag
Cc1ccc(Nc2c(-c3ccccc3)c(=O)c2=O)cc1F	35*	10	0	-2
CCCNC(CC(=O)Nc1ccc(OC)cc1)C(=O)O (stereo not given)	-2	-4	0	1
Cc1cccc(NC(=O)Cc2ccc([N+](=O)[O-])cc2)c1	-12	11	0	1
Fc1cccc(Cl)c1Cc1noc(/C=C/c2ccccc2Cl)n1	-2	14	0	1
CCOc1ccccc1C(=O)NCC(=O)OCC(=O)NC(=O)NCc1ccccc1	0	-6	0	0
Fc1ccc(Nc2nc(NCc3ccco3)c3ccccc3n2)cc1	36*	29	0	0
C=CCOC(=O)C1=C(C)NC(=O)NC1c1ccc(OCCC)cc1 (stereo not given)	55*	3	1	-2
COc1ccc(NS(=O)(=O)c2cc(NC(=O)CNC(C)=O)ccc2N2CCCC2)cc1	39*	-2	0	0
COc1ccc2cc3c(N)nn(C(=O)c4cccc(F)c4)c3nc2c1	29	8	0	0
Cc1occc1C(=O)N/N=C/c1cc(Br)ccc1O	47*	18	0	-4
Nc1ccc2nc(-c3cccc(O)c3)[nH]c2c1	42*	-3	0	-3
O=[N+]([O-])c1ccc(Sc2n[nH]c(-c3ccncc3)n2)nc1	5	5	0	0
O=C(/C=C\Nc1ccc2c(c1)OCO2)c1ccccc1	74*	2	0	0
N#Cc1ccc(/C=C2/NC(=S)NC2=O)cc1	-6	5	0	-1
CCOC(=O)c1[nH]c(C)c(C(=O)N2CCCCCC2)c1C	-8	20	1	1
O=C(Nc1nnc(-c2ccc3c(c2)OCCO3)o1)c1ccccc1Br	68*	21	0	-1
CCOc1ccc(CC(=O)NCCn2ccnc2C)cc1	5	1	0	3
Cc1ccc(NC(=O)CN(C)C(=O)CCl)cc1	63*	4	0	-1
CCOc1ccc(OCC(O)CNC2CCN(Cc3ccccc3)CC2)cc1 (stereo not given)	5	-1	0	1
CN(C)c1ccc(/C=C/C(=O)/C=C/c2ccco2)cc1	-4	63*	1	-1
OCC1CCCN1c1nc(NCCc2ccc(O)cc2)c2ncn(-c3ccccc3)c2n1 (stereo not given)	43*	3	0	-1
CC(C)n1cnc2c(Nc3ccc(N4CCOCC4)cc3)nc(Nc3cnccn3)nc21	32*	1	0	1
COCCNc1nc2nonc2nc1N1CCC(COC)C1 (stereo not given)	-5	13	0	1
COc1ccccc1C(=O)COC(=O)c1ccc(OCC2CCCO2)cc1 (stereo not given)	-36	14	0	0
Oc1cccc(-c2nc3ccccc3[nH]2)c1	47*	-2	0	-6
SMILES	TEAD-YAP inh	MITF inh	FBW7 act	GPR151 ag
COCCn1c(C)cc(C(=O)COC(=O)c2ccccc2Nc2ccccc2)c1C	75*	13	0	-1
Cc1ccc(C(=O)Nc2ccccc2-c2nnn(CC(=O)NC3CCCCC3)n2)cc1	10	-12	0	1
Cc1ccc(-c2c(NC(C)c3ccccc3)c(=O)c2=O)cc1 (stereo not given)	45*	0	0	2
COC1COC(=O)[C@@H](C)NC(=O)C/C=C/[C@H](C)[C@@H](OC)COC(=O)C/C=C/[C@@H]1C (stereo not given in full)	.	-3	0	1
Cn1cnnc1SCc1cc(=O)c(OCc2ccc(F)cc2)co1	-19	4	0	-1
CCN1CCN(Cc2ccc(OC)c3ccccc23)CC1	0	31	0	0
CCOc1ccc(-c2cc(C(=O)N/N=C(\C)c3cccs3)[nH]n2)cc1	60*	10	0	-1
O=c1oc2ccc(Cl)cc2c(=O)n1-c1cccc([N+](=O)[O-])c1	75*	-1	0	-3
COc1ccc(Br)cc1C1CC(=O)NC2=C1C(=O)CCC2 (stereo not given)	47*	10	-1	-1
CCOc1ccc(NC(=O)c2nc(S(=O)(=O)CC)ncc2Cl)cc1	6	-1	0	2
CC(C)C1C(c2ccccc2)NC(c2ccccc2)CC1(C)O (stereo not given)	4	40	0	1
CC(=O)c1ccc(-c2ccc(N)c(C(=O)c3ccccc3)c2)cc1	58*	-5	0	0
CCN(CC)c1ccc(/C=N/NC(=O)c2cccnc2)c(O)c1	70*	28	0	-1
COc1ccc(/C=C/c2nc3ccccc3n2C)cc1	98*	-7	0	-11
CC(=O)c1c(C)[nH]c(C(=O)OCC(=O)Nc2ccc(C)c(Cl)c2)c1C	9	4	0	2
CCCNC(=O)c1ccc2nc(N3CCN(Cc4ccc5c(c4)OCO5)CC3)sc2c1	-2	13	0	-1
COc1ccc(S(=O)(=O)OCC(F)(F)[N+](=O)[O-])cc1Br	44*	-1	0	1
Cc1ccnc(NC(c2ccsc2)c2ccc3cccnc3c2O)c1 (stereo not given)	89*	62*	0	0
Cc1ccc(/C=N/NC(=O)c2ccc3c(c2)OCO3)c(O)c1	56*	7	0	1
COc1cc(/C=C/c2ccc(O)c(OC)c2)ccc1O	-54	0	0	0
COc1ccc(NC(=O)CSc2nc3c(c(=O)n2-c2ccc(Br)cc2)SCC3)c(OC)c1	15	3	0	2
COCCNC(=O)c1ccccc1NC(=O)C(C)N(c1ccc(C)cc1)S(C)(=O)=O (stereo not given)	2	-8	0	2
COc1cc(C)cc(OC)c1Oc1ncnc2sccc12	-4	-3	0	-2
CCOc1ccccc1OCC(=O)N/N=C/c1ccc(O)cc1	57*	8	0	0
COc1ccc(Nc2nc(C)cc(NCc3cccc(C(F)(F)F)c3)n2)cn1	29	6	1.9*	1
OC[C@H]1O[C@@H](O[C@H]2[C@H](O)[C@@H](O)[C@@H](O)O[C@@H]2CO)[C@H](O)[C@@H](O)[C@@H]1O	9	-2	0	-3
CCOC(=O)CNC(=O)C(Cc1ccccc1)NC(=O)OCc1ccccc1 (stereo not given)	4	-5	0	0
CCCCOc1ccc(Cl)cc1C=O	2	7	0	-1
CCOC(=O)c1ccc2nc(C)cc(Nc3cccc(C(C)=O)c3)c2c1	10	-2	0	-1
O=[N+]([O-])c1cc(S(=O)(=O)N/N=C/c2ccc(O)c(O)c2O)ccc1Cl	2	55*	0	0
